According to the supplement of paper PMC12494721:
Structures can show the parent of a compound that is named as a salt.

How the values were obtained:
Conditions in all cases: incubation time: 27 h, anaerobic, 37 °C;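 for the amine columns active = adjusted P below 0.05 in both replicates with a change the same way and a mean fold change under 0.8 or over 1.25; inactive = the rest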
[1] = system: Clostridium sporogenes DSM 1664; assay: growth (OD595) fold change vs plate DMSO controls (fold change (ratio)); higher = more growth
Method in brief: (§1)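 Anaerobic 27 h, 37 °C mGAM 96-well cultures were shaken, then read for absorbance at 595 nm. Values were blank-subtracted and corrected for compound background using 20 µM compound solutions in water. A calibration factor of 5 converted them to OD. Growth is the fold change versus the median of plate DMSO controls. Fold changes above 1.5 were set to NA, and values are the mean of 2 biological replicates.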

Escherichia coli IAI1 [2] = assay: as above
Method in brief: as §1

[3] = system: Klebsiella aerogenes DSM 30053; assay: as above
Method in brief: as §1

[4] = system: Ruminococcus gnavus DSM 108212; assay: as above
Method in brief: as §1

[5] = system: Klebsiella aerogenes DSM 30053; assay: fold change of Histamine concentration vs plate DMSO controls (fold change (ratio)); higher = more amine produced, active = hit call of the paper (significant change in both replicates, either direction)
Method in brief: (§2)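 Amine values are fold changes relative to DMSO-only wells on the same plate. They derive from 27 h, 37 °C anaerobic mGAM cultures of four gut bacterial strains in 80 µL wells, dosed at 20 µM final, or 50 µM final for sweeteners. Extraction of the whole culture, LC–triple-quadrupole MS in dynamic MRM mode, external calibration curves and within-batch drift correction were used, with 2 biological replicates averaged.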

[6] = system: Clostridium sporogenes DSM 1664; assay: fold change of Tryptamine concentration vs plate DMSO controls (fold change (ratio)); higher = more amine produced, active = hit call of the paper (significant change in both replicates, either direction)
Method in brief: as §2

[7] = system: Ruminococcus gnavus DSM 108212; assay: as above
Method in brief: as §2

Escherichia coli IAI1 [8] = assay: fold change of Putrescine concentration vs plate DMSO controls (fold change (ratio)); higher = more amine produced, active = hit call of the paper (significant change in both replicates, either direction)
Method in brief: as §2

[9] = system: Klebsiella aerogenes DSM 30053; assay: as above
Method in brief: as §2

Escherichia coli IAI1 [10] = assay: fold change of Cadaverine concentration vs plate DMSO controls (fold change (ratio)); higher = more amine produced, active = hit call of the paper (significant change in both replicates, either direction)
Method in brief: as §2

[11] = system: Klebsiella aerogenes DSM 30053; assay: as above
Method in brief: as §2

[12] = system: Ruminococcus gnavus DSM 108212; assay: fold change of 2-Phenylethylamine concentration vs plate DMSO controls (fold change (ratio)); higher = more amine produced, active = hit call of the paper (significant change in both replicates, either direction)
Method in brief: as §2

SMILES: COc1ccc(Cl)cc1C(=O)NCCc1ccc(S(=O)(=O)NC(=O)NC2CCCCC2)cc1 [Glibenclamide] (20 µM)
- growth [1]: 1.19
- growth (Escherichia coli IAI1 [2]): 1
- growth [3]: 1.04
- growth [4]: 1.04
- fold change of Histamine concentration [5]: 0.91 (inactive)
- fold change of Tryptamine concentration [6]: 1.03 (inactive)
- fold change of Tryptamine concentration [7]: 1.06 (inactive)
- fold change of Putrescine concentration (Escherichia coli IAI1 [8]): 0.96 (inactive)
- fold change of Putrescine concentration [9]: 0.964 (inactive)
- fold change of Cadaverine concentration (Escherichia coli IAI1 [10]): 0.909 (inactive)
- fold change of Cadaverine concentration [11]: 1.03 (inactive)
- fold change of 2-Phenylethylamine concentration [12]: 1.09 (inactive)

SMILES: N#Cc1cc(NC(=O)C(=O)O)c(Cl)c(NC(=O)C(=O)O)c1 [Lodoxamide] (20 µM)
- growth [1]: 1.02
- growth (Escherichia coli IAI1 [2]): 1.15
- growth [3]: 1.01
- growth [4]: 1.12
- fold change of Histamine concentration [5]: 0.985 (inactive)
- fold change of Tryptamine concentration [6]: 1.05 (inactive)
- fold change of Tryptamine concentration [7]: 0.986 (inactive)
- fold change of Putrescine concentration (Escherichia coli IAI1 [8]): 1.17 (inactive)
- fold change of Putrescine concentration [9]: 1.01 (inactive)
- fold change of Cadaverine concentration (Escherichia coli IAI1 [10]): 0.977 (inactive)
- fold change of Cadaverine concentration [11]: 0.997 (inactive)
- fold change of 2-Phenylethylamine concentration [12]: 0.934 (inactive)

SMILES: C[C@@H]1CCO[C@H]2Cn3cc(C(=O)NCc4ccc(F)cc4F)c(=O)c(O)c3C(=O)N12 [Dolutegravir] (20 µM)
- growth [1]: 1.06
- growth (Escherichia coli IAI1 [2]): 1.02
- growth [3]: 0.992
- growth [4]: 0.891
- fold change of Histamine concentration [5]: 1.08 (inactive)
- fold change of Tryptamine concentration [6]: 1.02 (inactive)
- fold change of Tryptamine concentration [7]: 0.954 (inactive)
- fold change of Putrescine concentration (Escherichia coli IAI1 [8]): 1.07 (inactive)
- fold change of Putrescine concentration [9]: 0.999 (inactive)
- fold change of Cadaverine concentration (Escherichia coli IAI1 [10]): 0.984 (inactive)
- fold change of Cadaverine concentration [11]: 0.987 (inactive)
- fold change of 2-Phenylethylamine concentration [12]: 0.941 (inactive)

SMILES: O=C(c1ccccc1)c1ccc2n1CCC2C(=O)O (stereo unspecified) [Ketorolac tromethamine] (20 µM)
- growth [1]: 0.909
- growth (Escherichia coli IAI1 [2]): 1.04
- growth [3]: 0.976
- growth [4]: 0.993
- fold change of Histamine concentration [5]: 1.04 (inactive)
- fold change of Tryptamine concentration [6]: 1.08 (inactive)
- fold change of Tryptamine concentration [7]: 1.03 (inactive)
- fold change of Putrescine concentration (Escherichia coli IAI1 [8]): 1.15 (inactive)
- fold change of Putrescine concentration [9]: 1.03 (inactive)
- fold change of Cadaverine concentration (Escherichia coli IAI1 [10]): 1.07 (inactive)
- fold change of Cadaverine concentration [11]: 0.995 (inactive)
- fold change of 2-Phenylethylamine concentration [12]: 0.994 (inactive)

SMILES: c1ccc(CNc2ncnc3nc[nH]c23)cc1 [Aminopurine, 6-benzyl] (20 µM)
- growth [1]: 1.09
- growth (Escherichia coli IAI1 [2]): 0.978
- growth [3]: 0.971
- growth [4]: 0.966
- fold change of Histamine concentration [5]: 1.06 (inactive)
- fold change of Tryptamine concentration [6]: 0.971 (inactive)
- fold change of Tryptamine concentration [7]: 0.932 (inactive)
- fold change of Putrescine concentration (Escherichia coli IAI1 [8]): 1.03 (inactive)
- fold change of Putrescine concentration [9]: 1.02 (inactive)
- fold change of Cadaverine concentration (Escherichia coli IAI1 [10]): 1.02 (inactive)
- fold change of Cadaverine concentration [11]: 1 (inactive)
- fold change of 2-Phenylethylamine concentration [12]: 0.856 (inactive)

SMILES: COc1ccc2cc(CCC(C)=O)ccc2c1 [Nabumetone] (20 µM)
- growth [1]: 1
- growth (Escherichia coli IAI1 [2]): 0.792
- growth [3]: 1.01
- growth [4]: 0.995
- fold change of Histamine concentration [5]: 0.912 (inactive)
- fold change of Tryptamine concentration [6]: 0.926 (inactive)
- fold change of Tryptamine concentration [7]: 0.944 (inactive)
- fold change of Putrescine concentration (Escherichia coli IAI1 [8]): 0.871 (inactive)
- fold change of Putrescine concentration [9]: 0.974 (inactive)
- fold change of Cadaverine concentration (Escherichia coli IAI1 [10]): 1.09 (inactive)
- fold change of Cadaverine concentration [11]: 1.01 (inactive)
- fold change of 2-Phenylethylamine concentration [12]: 0.946 (inactive)

SMILES: CCCCc1oc2ccc(NS(C)(=O)=O)cc2c1C(=O)c1ccc(OCCCN(CCCC)CCCC)cc1 [Dronedarone hydrochloride] (20 µM)
- growth [1]: 0.948
- growth (Escherichia coli IAI1 [2]): 1.09
- growth [3]: 1.02
- growth [4]: 0.895
- fold change of Histamine concentration [5]: 0.99 (inactive)
- fold change of Tryptamine concentration [6]: 0.925 (inactive)
- fold change of Tryptamine concentration [7]: 0.8 (inactive)
- fold change of Putrescine concentration (Escherichia coli IAI1 [8]): 1.16 (inactive)
- fold change of Putrescine concentration [9]: 1 (inactive)
- fold change of Cadaverine concentration (Escherichia coli IAI1 [10]): 0.996 (inactive)
- fold change of Cadaverine concentration [11]: 1.01 (inactive)
- fold change of 2-Phenylethylamine concentration [12]: 0.957 (inactive)

SMILES: O=C(O)COc1nn(Cc2ccccc2)c2ccccc12 [Bendazac] (20 µM)
- growth [1]: 1.19
- growth (Escherichia coli IAI1 [2]): 1.05
- growth [3]: 1.05
- growth [4]: 1.02
- fold change of Histamine concentration [5]: 0.954 (inactive)
- fold change of Tryptamine concentration [6]: 0.948 (inactive)
- fold change of Tryptamine concentration [7]: 0.986 (inactive)
- fold change of Putrescine concentration (Escherichia coli IAI1 [8]): 0.975 (inactive)
- fold change of Putrescine concentration [9]: 1 (inactive)
- fold change of Cadaverine concentration (Escherichia coli IAI1 [10]): 0.973 (inactive)
- fold change of Cadaverine concentration [11]: 1 (inactive)
- fold change of 2-Phenylethylamine concentration [12]: 0.993 (inactive)

SMILES: CC(C)(CO)[C@@H](O)C(=O)NCCCO [(D)-Panthenol] (20 µM)
- growth [1]: 0.885
- growth (Escherichia coli IAI1 [2]): 0.982
- growth [3]: 1.05
- growth [4]: 1.15
- fold change of Histamine concentration [5]: 1.02 (inactive)
- fold change of Tryptamine concentration [6]: 0.993 (inactive)
- fold change of Tryptamine concentration [7]: 0.956 (inactive)
- fold change of Putrescine concentration (Escherichia coli IAI1 [8]): 0.964 (inactive)
- fold change of Putrescine concentration [9]: 1.01 (inactive)
- fold change of Cadaverine concentration (Escherichia coli IAI1 [10]): 1 (inactive)
- fold change of Cadaverine concentration [11]: 0.996 (inactive)
- fold change of 2-Phenylethylamine concentration [12]: 0.999 (inactive)

SMILES: CCOC(=O)c1ccc(C#Cc2ccc3c(c2)C(C)(C)CCS3)nc1 [Tazarotene] (20 µM)
- growth [1]: 1.02
- growth (Escherichia coli IAI1 [2]): 0.951
- growth [3]: 0.961
- growth [4]: 0.972
- fold change of Histamine concentration [5]: 1.02 (inactive)
- fold change of Tryptamine concentration [6]: 1.17 (inactive)
- fold change of Tryptamine concentration [7]: 1.22 (inactive)
- fold change of Putrescine concentration (Escherichia coli IAI1 [8]): 0.958 (inactive)
- fold change of Putrescine concentration [9]: 0.977 (inactive)
- fold change of Cadaverine concentration (Escherichia coli IAI1 [10]): 0.942 (inactive)
- fold change of Cadaverine concentration [11]: 1.04 (inactive)
- fold change of 2-Phenylethylamine concentration [12]: 1.22 (inactive)

SMILES: COC(=O)N/N=C/c1c[n+]([O-])c2ccccc2[n+]1[O-] [Carbadox] (20 µM)
- growth [1]: 0.00259
- growth (Escherichia coli IAI1 [2]): 0.0346
- growth [3]: 0.0738
- growth [4]: 0.0392
- fold change of Histamine concentration [5]: 0.0834 (active)
- fold change of Tryptamine concentration [6]: 0.00903 (active)
- fold change of Tryptamine concentration [7]: 0.0355 (active)
- fold change of Putrescine concentration (Escherichia coli IAI1 [8]): 0.388 (active)
- fold change of Putrescine concentration [9]: 0.377 (active)
- fold change of Cadaverine concentration (Escherichia coli IAI1 [10]): 0.187 (active)
- fold change of Cadaverine concentration [11]: 0.983 (inactive)
- fold change of 2-Phenylethylamine concentration [12]: 0.0387 (active)

SMILES: CCCCC(O)c1ccccc1 (stereo unspecified) [Fenipentol] (20 µM)
- growth [1]: 0.995
- growth (Escherichia coli IAI1 [2]): 1.05
- growth [3]: 1.03
- growth [4]: 0.948
- fold change of Histamine concentration [5]: 0.969 (inactive)
- fold change of Tryptamine concentration [6]: 0.989 (inactive)
- fold change of Tryptamine concentration [7]: 1.01 (inactive)
- fold change of Putrescine concentration (Escherichia coli IAI1 [8]): 1.01 (inactive)
- fold change of Putrescine concentration [9]: 0.987 (inactive)
- fold change of Cadaverine concentration (Escherichia coli IAI1 [10]): 1.03 (inactive)
- fold change of Cadaverine concentration [11]: 1.01 (inactive)
- fold change of 2-Phenylethylamine concentration [12]: 1.04 (inactive)

SMILES: Cc1ncc([N+](=O)[O-])n1CCO [Metronidazole] (20 µM)
- growth [1]: 0.00188
- growth (Escherichia coli IAI1 [2]): 1.04
- growth [3]: 1.02
- growth [4]: 0.0847
- fold change of Histamine concentration [5]: 0.975 (inactive)
- fold change of Tryptamine concentration [6]: 0.011 (active)
- fold change of Tryptamine concentration [7]: 0.0917 (active)
- fold change of Putrescine concentration (Escherichia coli IAI1 [8]): 0.94 (inactive)
- fold change of Putrescine concentration [9]: 1.05 (inactive)
- fold change of Cadaverine concentration (Escherichia coli IAI1 [10]): 0.997 (inactive)
- fold change of Cadaverine concentration [11]: 1.1 (inactive)
- fold change of 2-Phenylethylamine concentration [12]: 0.0796 (active)
